The text below walks through data of PubChem BioAssay (NCI).

About 83,000 compounds went through this panel and 20% of them were active in at least one assay; those are over-represented in the sample as a whole.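 Activity criterion: percent growth below 10, measured after cells in 96-well plates were exposed to a single compound concentration for 48 hours.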 The source made the active and inactive calls.

This experiment concerns HL-60(TB) leukemia. Briefly: NCI-60 one-dose screen, 48 h (100 = growth as untreated, 0 = no growth, -100 = all killed). The settings on record: 10 µM unless noted.
In the case of `COc1ccc(C2Nc3nc(SC)nc(N)c3N=C3c4ccccc4CCC32)cc1` (stereo not given), the growth is 71.1% (inactive).
As for `CC(C)(C)c1ccc(C(=O)N/N=C/c2ccc(O)cc2O)cc1`, the growth is 5.19% (active).
Take `Cc1ccc(Nc2nc(N)nc(CSCC(=O)NN)n2)cc1`: the growth is 20.5% (inactive).
Turning to `COc1ccc(-c2csc(NC(=O)CO[N+](=O)[O-])n2)cc1`, the growth is 107% (inactive).
In the case of `CCCCNc1ccc(-c2ccc(NCCCC)cc2)cc1` it was 45.4% (inactive).
Turning to `Cc1ccc(C2=NN3C(C2)c2cc(Br)ccc2OC32CCN(Cc3ccccc3)CC2)o1` (stereo not given), the growth is 90.4% (inactive).
Turning to `COc1cc(-c2nc(C(=O)NCC(=O)NO)nn2-c2ccc(Cl)cc2)cc(OC)c1OC`, the growth is 97.4% (inactive).
In the case of `CCN1CCN(c2cc(C)c3cc(NC(=O)c4ccc(OC)c(OC)c4)ccc3n2)CC1` it was 1.42% (active); in that of `CC(C)(C)OC(=O)Nc1ccc2c(c1)C(NC(=O)Nc1cccc(C#N)c1)CC(C)(C)O2` (stereo not given), 5.38% (active).
Next, `CCCCN(CCCC)CCC(O)c1cc2ccc(C(F)(F)F)cc2c2cc(C(F)(F)F)ccc12` (stereo not given): 49.8% (inactive); `Nc1nc(N)c2c(n1)NC1(C=C(O)c3ccccc31)C1=C(N2)c2ccccc2C1=O` (stereo not given): 71% (inactive); `CS(=O)(=O)c1ccc(-c2cnc3ccc(-c4cccc(S(C)(=O)=O)c4)nn23)cc1`: 16.6% (inactive).
As to `COc1nc2ccc(C)cc2cc1/C=[N+](\[O-])c1ccccc1`, the growth was 80.3% (inactive).
Consider `Cn1ccnc1C(=O)/C=C/c1ccc(CC(=O)Nc2ccc(Cl)cc2)cc1`, for which the growth was 5.24% (active).
Consider `N#Cc1c(-c2ccccc2)cc(-c2ccccc2)n(CCCCC(=O)O)c1=O`, for which the growth was 102% (inactive).
In the case of `Cc1cc(Nc2ccc3c(c2)OCO3)c2cc3c(cc2n1)OCO3` it was -11.9% (active).
Regarding `O=C(CCCCCNC(=O)c1cc(=O)c(O)co1)Nc1ccccc1`, the growth was 106% (inactive).
In the case of `CC(=O)Oc1c(C)c(OC(C)=O)c2c(c1C(C)=O)OC1CC(=O)C(C(C)=O)=C(O)C21C` (stereo not given), the growth was 79.4% (inactive).
Regarding `COC(=O)c1[nH]cnc1/N=N/N(C)CCO`, the growth is 86.5% (inactive).
Take `CC(C)c1ccc(-c2cnc3nonc3n2)cc1`: the growth was -18.3% (active).
In the case of `COC(=O)c1cc(-c2ccc(OC)c(OC)c2)[nH]c1N/N=C/c1c(Cl)cccc1Cl`, the growth was 3.48% (active).
Regarding `C=C(C)[C@@H]1CC[C@]2(C=NCCCNCCCCNCCCN)CC[C@]3(C)[C@H](CC[C@@H]4[C@@]5(C)CCCNC(C)(C)[C@@H]5CC[C@]43C)[C@@H]12`, the growth is 89.6% (inactive).
Next, `COc1ccc(C(=O)N2CCN(C(=O)c3cc(OC)c(OC)c(OC)c3)CC2)cc1OCCCCOc1cc2c(cc1OC)C(=O)N1CCC[C@H]1C=N2`: 147% (inactive); `CC(C)(CCc1ccccn1)C(=O)CCCc1ccccn1`: 103% (inactive); `O=C(Nc1ccncc1)C(=O)c1cn(S(=O)(=O)c2ccccc2F)c2ccccc12`: 12.7% (inactive).
In the case of `CNC1=C([N+](=O)[O-])C(c2ccccc2O)C(C#N)=C(c2cccs2)O1` (stereo not given), the growth is 75.1% (inactive).
For `O=S(=O)(Cc1ccc(Cl)cc1Cl)c1ccc(Cl)cc1`, the growth was 10.5% (inactive).
Next, `CSc1nsc(N)n1`: 105% (inactive); `COc1ccc(CN2CCc3c(Cl)nc(N)nc3C2=O)c(OC)c1`: 12.3% [100 µM] (inactive).
In the case of `C=C(C)[C@@H]1CC[C@]2(C)CC[C@]3(C)[C@H](CC[C@@H]4[C@@]5(C)CCCNC(C)(C)[C@@H]5CC[C@]43C)[C@@H]12` it was 35.7% (inactive).
Next, `CC(=O)N1N=C(c2ccc(Nc3nc(NCCO)nc(NCCO)n3)cc2)CC1c1ccc(Cl)cc1` (stereo not given): 117% (inactive); `CNC(=O)c1cn2c3c(c(N4CCN(C)CC4)c(F)cc3c1=O)OC[C@@H]2C`: 99.3% (inactive); `COc1cccc(-c2nc(SCC(=O)Nc3ccc(C(=O)/C=C/c4ccc(OC)c(OC)c4)cc3)[nH]c(=O)c2C#N)c1`: 98.2% (inactive).
For the compound `CC(C)CCC[C@@H](C)[C@H]1CC[C@H]2[C@@H](Nc3ccc(O)cc3)CCC[C@]12C`, the growth was 39.2% (inactive).
Turning to `CC1=CN2C(=NC3=C(CCCC/C3=C\c3ccccc3)C2c2ccccc2)S1` (stereo not given), the growth is 102% (inactive).
For the compound `COc1cc(/C=C2/C=C(c3ccc(C(C)(C)C)cc3)N(CCc3ccc(S(N)(=O)=O)cc3)C2=O)cc(OC)c1OC`, the growth was 20.5% (inactive).
Regarding `O=C(NNc1ccccc1)c1ncc[nH]1`, the growth was 7.71% (active).
As to `O=C(CCN1CCCC1)Nc1ccc2c(Nc3ccc(F)cc3)c3ccccc3nc2c1`, the growth was -54.9% (active).
On to `CC(O)C(O)C(O)C(O)C(O)C(=O)NNc1ccccc1` (stereo not given), for which the growth is 116% (inactive).
In the case of `O=C1CCc2c(sc3[nH]c(=S)n(Cc4ccc(Cl)cc4)c(=O)c23)C1` it was -5.26% (active).
